Measurements: PubChem BioAssay
For part of these data: Results with a measured potency or affinity are listed apart. Active and inactive are the calls of the source.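 How the source made its calls, unless noted: active means calcium signal ratio cut to more than 3 SD under the fully stimulated control mean yet still positive, in both repeats and the primary screen; inactive means the rest.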

Experiments:
[1] = tested on: TRPC4 beta (transient receptor potential cation channel C4), mouse; experiment: activators of mouse TRPC4 channel, confirmation, cell-based, Fluo4 calcium, HEK293 TRPC4beta/mu-opioid, duplicates, 10 µM (AID 2426;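 active means fluorescence ratio normalized to control raised more than 50% in primary screen plus both repeat runs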;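 on activation: percent rise of integrated ratio over buffer wells lacking compound which define 0%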); details: Fluo4 calcium fluorescence, at 10 µM; active compounds read high
[2] = tested on: transient receptor potential cation channel C4 beta (TRPC4), mouse; experiment: activators of mouse TRPC4 channel, confirmation, cell-based, second round, Fluo4, HEK293 TRPC4beta/mu-opioid, 1 µM (AID 2461;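 active means primary screen active and over 50% activation in each of two duplicate runs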;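 on activation: 0% = wells without test compound as baseline of integrated fluorescence ratio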); details: Fluo4 calcium fluorescence, at 1 µM; active compounds read high
[3] = tested on: TRPC4 (transient receptor potential cation channel C4 beta), mouse; experiment: positive allosteric modulators of mouse TRPC4, confirmation, cell-based, second round, Fluo-4, HEK293 TRPC4beta/mu-opioid, 1 µM (AID 2554;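 active means primary screen hit whose fluorescence ratio, in both repeats, exceeds the weak agonist control mean by 3 SD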); details: DAMGO EC20, Fluo-4 calcium flux, at 1 µM; active compounds read high
[4] = tested on: TRPC4 beta (transient receptor potential cation channel C4), mouse; experiment: positive allosteric modulators of mouse TRPC4, confirmation, cell-based, Fluo-4, HEK293 TRPC4beta/mu-opioid (AID 2555;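 active means primary screen hit whose calcium fluorescence ratio, in both repeats, exceeds the weak agonist control mean by 3 SD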); details: DAMGO EC20, Fluo-4 calcium flux, at 10 µM; active compounds read high
[5] = molecular target: Short transient receptor potential channel 4 (Mus musculus) (UniProt Q9QUQ5); experiment: inhibitors of mouse TRPC4 channel, confirmation, cell-based, Fluo4, HEK293 TRPC4beta/mu-opioid (AID 2636;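 active means calcium signal cut by more than 3 SD below the full-agonist control yet still positive, in both repeats and the earlier primary screen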); details: DAMGO, Fluo4 calcium flux, at 10 µM; active compounds read high
[6] = molecular target: Short transient receptor potential channel 4 (Mus musculus) (UniProt Q9QUQ5); experiment: inhibitors of mouse TRPC4 channel, confirmation, cell-based, second round, Fluo4, HEK293 TRPC4beta/mu-opioid, 1 µM (AID 2637); details: Fluo4 calcium flux, DAMGO, at 1 µM; active compounds read high
[7] = molecular target: Short transient receptor potential channel 4 (Mus musculus) (UniProt Q9QUQ5); experiment: TRPC4 positive allosteric modulators, dose response, cell-based, HEK293 TRPC4/mu-opioid, Fluo-4 calcium, EC20 DAMGO (AID 434941;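 active means earlier screen potentiator hit that boosts the TRPC4 ion channel at some dose, with a dose response; inactive means no potentiation, no dose response, or not a prior hit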;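 further: calcium entry triggered by an EC20 dose of DAMGO at the co-expressed mu-opioid receptor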)
[8] = molecular target: Short transient receptor potential channel 4 (Mus musculus) (UniProt Q9QUQ5); experiment: mouse TRPC4 channel inhibitors, dose response, cell-based, HEK293 TRPC4/mu-opioid, Fluo-4 calcium (AID 434942;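 active means primary screen inhibitor hit that blocks the TRPC4 channel at some tested dose, yielding a dose curve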)
[9] = molecular target: Short transient receptor potential channel 6 (Mus musculus) (UniProt Q61143); experiment: inhibition of mouse TRPC6 channel, confirmation, selectivity assay for TRPC4 inhibitor project, cell-based, HEK293, membrane potential dye, duplicate (AID 434948;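 active means active in primary screen and both duplicates, each dropping signal beyond three positive-control SD with fluorescence still positive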); details: HEK293 TRPC6, membrane potential dye fluorescence, at 10 µM, stimulated with maximal-effect acetylcholine; active compounds read high
[10] = molecular target: Short transient receptor potential channel 6 (Mus musculus) (UniProt Q61143); experiment: activation of mouse TRPC6 channel, confirmation, selectivity assay for TRPC4 activator project, cell-based, HEK293, membrane potential dye, duplicate (AID 434950;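 active means membrane potential signal rise above negative control mean plus 3 SD in both duplicates, also active in the earlier TRPC4 screen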;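 on activation: 0% = buffer only wells and 100% = acetylcholine maximal-effect wells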); details: HEK293 TRPC6, membrane potential fluorescence, at 10 µM; active compounds read high
[11] = molecular target: Short transient receptor potential channel 6 (Mus musculus) (UniProt Q61143); experiment: TRPC6 potentiation by TRPC4 potentiator hits, confirmation, selectivity assay for TRPC4 potentiator project, HEK293 cells, membrane potential dye, duplicate (AID 434952;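 active means compound raising the membrane signal above positive-control mean plus 3 SD in both repeats, and a primary screen hit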); details: HEK293 TRPC6, membrane potential dye fluorescence, at 10 µM, maximal acetylcholine added after compound; active compounds read high
[12] = molecular target: Short transient receptor potential channel 4 (Mus musculus) (UniProt Q9QUQ5); experiment: calcium flux activators in TRPC4/5HT1a cells, counter-screen for TRPC4 activator project, cell-based, second counter screen, HEK293 TRPC4/5HT1a, Fluo-4 (AID 434977;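 active means calcium signal rise above buffer-control mean plus 5 SD in both duplicates, and also a hit in the primary screen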;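 on activation: plate controls were assay buffer for no effect and maximal serotonin response for full effect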); details: Fluo-4 calcium flux, at 10 µM; active compounds read high
[13] = calcium flux inhibitors in TRPC4/5HT1a cells, confirmation, counter-screen for TRPC4 inhibitor project, cell-based, second counter screen, HEK293 TRPC4/5HT1a, Fluo-4 (AID 434978;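 active means primary screen active whose calcium signal fell more than 3 SD beyond the full-serotonin control mean in both duplicate plates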;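 further: serotonin given first at submaximal then at maximal dose after compound preincubation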); details: Fluo-4 calcium flux, at 10 µM, serotonin added to trigger calcium flux; active compounds read high
[14] = tested on: TRPC4 (mouse), co-expressed with 5HT1a in HEK293; experiment: calcium flux potentiators in TRPC4/5HT1a cells, confirmation, counter-screen for TRPC4 potentiator project, cell-based, second counter screen, HEK293 TRPC4/5HT1a, Fluo-4 (AID 434979;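 active means signal rise over 3 SD above mean of control wells given weak agonist, in both repeats and first screen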); details: Fluo-4 calcium flux, at 10 µM, serotonin added at its EC20 dose; active compounds read high
[15] = calcium flux activation in mu-opioid HEK293 cells, confirmation, counter-screen for TRPC4 activator project, cell-based, HEK293 mu-opioid receptor line (AID 449723;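 active means hit in primary screen, with calcium signal over 5 SD above buffer well mean in both duplicates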;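 further: counter screen cells carry the mu-opioid receptor alone and lack TRPC4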); details: Fluo-4 calcium fluorescence, at 10 µM; active compounds read high
[16] = calcium flux enhancement in mu-opioid HEK293 cells, confirmation, counter-screen for TRPC4 allosteric potentiator project, cell-based, HEK293 mu-opioid receptor line (AID 449724;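 active means calcium signal rise more than 3 SD above the low-dose agonist control mean, in both duplicate plates and the primary screen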); details: Fluo-4 calcium flux, at 10 µM, compound added before EC20 DAMGO stimulus; active compounds read high

Chain of Short transient receptor potential channel 6 (Mus musculus) (Q61143 whole entry, looked up): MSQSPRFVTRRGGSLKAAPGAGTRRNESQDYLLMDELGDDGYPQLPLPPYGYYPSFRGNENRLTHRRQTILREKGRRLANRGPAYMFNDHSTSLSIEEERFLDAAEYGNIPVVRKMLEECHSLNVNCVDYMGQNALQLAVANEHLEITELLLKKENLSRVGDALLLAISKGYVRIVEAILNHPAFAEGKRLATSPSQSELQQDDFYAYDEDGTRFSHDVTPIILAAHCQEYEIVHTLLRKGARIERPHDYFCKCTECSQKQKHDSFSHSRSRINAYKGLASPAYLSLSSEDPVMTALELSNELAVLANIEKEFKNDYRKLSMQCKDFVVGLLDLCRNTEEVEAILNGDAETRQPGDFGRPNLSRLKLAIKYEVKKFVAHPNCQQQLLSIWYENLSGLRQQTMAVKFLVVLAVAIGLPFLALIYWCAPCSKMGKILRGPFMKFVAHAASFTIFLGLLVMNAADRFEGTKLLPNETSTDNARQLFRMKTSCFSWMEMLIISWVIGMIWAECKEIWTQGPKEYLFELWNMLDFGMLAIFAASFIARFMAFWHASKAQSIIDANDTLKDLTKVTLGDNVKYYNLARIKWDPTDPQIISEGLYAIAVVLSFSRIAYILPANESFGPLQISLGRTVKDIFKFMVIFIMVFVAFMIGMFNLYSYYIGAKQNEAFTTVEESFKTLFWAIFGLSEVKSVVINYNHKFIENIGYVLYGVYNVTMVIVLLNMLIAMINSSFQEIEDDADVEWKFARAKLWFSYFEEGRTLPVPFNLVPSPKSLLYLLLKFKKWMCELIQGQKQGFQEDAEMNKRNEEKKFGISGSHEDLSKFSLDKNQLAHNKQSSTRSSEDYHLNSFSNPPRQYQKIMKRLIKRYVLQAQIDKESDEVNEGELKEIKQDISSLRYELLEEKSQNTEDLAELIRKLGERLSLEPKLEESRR
Chain of Short transient receptor potential channel 4 (Mus musculus) (Q9QUQ5 whole entry, looked up): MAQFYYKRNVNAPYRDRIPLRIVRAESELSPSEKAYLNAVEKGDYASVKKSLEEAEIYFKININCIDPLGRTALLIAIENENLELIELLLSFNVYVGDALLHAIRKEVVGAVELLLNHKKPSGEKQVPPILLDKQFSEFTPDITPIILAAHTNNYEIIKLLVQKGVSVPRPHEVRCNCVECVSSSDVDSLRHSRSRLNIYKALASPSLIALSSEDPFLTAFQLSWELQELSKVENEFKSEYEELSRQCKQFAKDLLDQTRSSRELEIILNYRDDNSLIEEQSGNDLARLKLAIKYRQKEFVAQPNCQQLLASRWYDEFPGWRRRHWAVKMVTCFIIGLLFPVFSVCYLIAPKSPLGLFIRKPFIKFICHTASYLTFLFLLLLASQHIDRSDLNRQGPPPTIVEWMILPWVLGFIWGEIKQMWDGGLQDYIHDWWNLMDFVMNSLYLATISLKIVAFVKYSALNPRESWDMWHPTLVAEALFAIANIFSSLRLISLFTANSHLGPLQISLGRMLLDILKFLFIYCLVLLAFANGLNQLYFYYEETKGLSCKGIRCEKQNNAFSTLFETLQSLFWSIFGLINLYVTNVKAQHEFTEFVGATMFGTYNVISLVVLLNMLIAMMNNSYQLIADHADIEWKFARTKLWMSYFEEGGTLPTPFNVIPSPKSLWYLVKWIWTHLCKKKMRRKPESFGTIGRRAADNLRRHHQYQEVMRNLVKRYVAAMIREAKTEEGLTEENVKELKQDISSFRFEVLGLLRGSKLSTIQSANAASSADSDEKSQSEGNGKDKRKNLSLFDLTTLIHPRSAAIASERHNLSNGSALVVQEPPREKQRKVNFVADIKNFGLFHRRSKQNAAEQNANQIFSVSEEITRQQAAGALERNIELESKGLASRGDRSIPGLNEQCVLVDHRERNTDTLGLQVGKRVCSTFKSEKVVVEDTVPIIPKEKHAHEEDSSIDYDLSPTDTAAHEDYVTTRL

CN(C)C(CNC(=O)CCc1c[nH]c2ccccc12)c1ccccc1 (stereo not given)
active: activation [1] 89% | activation [2] 83% | activation [10] 26%
inactive: outcome [3] | outcome [4] | outcome [5] | outcome [6] | outcome [7] | outcome [8] | outcome [9] | outcome [11] | outcome [12] | outcome [13] | outcome [14] | outcome [15] | outcome [16]

Cc1ccc(/C=N\NC(=O)C2COc3cc4ccccc4cc3O2)o1 (stereo not given)
active: activation [1] 102% | activation [10] 27% | activation [12] 40.6%
inactive: outcome [2] | outcome [3] | outcome [4] | outcome [5] | outcome [6] | outcome [7] | outcome [8] | outcome [9] | outcome [11] | outcome [13] | outcome [14] | outcome [15] | outcome [16]

FC(F)(F)c1cnc(N2CCCN(C(=S)Nc3ccccc3)CC2)c(Cl)c1
inactive: outcome [3] | outcome [4] | outcome [5] | outcome [6] | outcome [7] | outcome [8] | outcome [9] | outcome [10] | outcome [11] | outcome [13] | outcome [14] | outcome [15] | outcome [16]
active: activation [1] 208% | activation [2] 62% | activation [12] 84.8%

Cc1cc(NC(=O)c2cnn3cccnc23)nn1CC(=O)Nc1cccnc1
active: potentiation [3] 22% | potentiation [4] 109% | potentiation [14] 72.1%
inactive: outcome [1] | outcome [2] | outcome [5] | outcome [6] | outcome [7] | outcome [8] | outcome [9] | outcome [10] | outcome [11] | outcome [12] | outcome [13] | outcome [15] | outcome [16]

CCOC(=O)C1(CCCc2ccccc2)CCN(Cc2cn(CC)nc2C)CC1
active: activation [1] 153% | activation [2] 76% | activation [10] 84%
inactive: outcome [3] | outcome [4] | outcome [5] | outcome [6] | outcome [7] | outcome [8] | outcome [9] | outcome [11] | outcome [12] | outcome [13] | outcome [14] | outcome [15] | outcome [16]

CC1CC(C)CN(CCCNC(=O)c2nn(C)c3c2CS(=O)(=O)c2ccccc2-3)C1 (stereo not given)
inactive: outcome [3] | outcome [4] | outcome [5] | outcome [6] | outcome [7] | outcome [8] | outcome [9] | outcome [11] | outcome [13] | outcome [14] | outcome [15] | outcome [16]
active: activation [1] 112% | activation [2] 72% | activation [10] 40.5% | activation [12] 43.2%

Cc1ccc2oc(=O)c3cnn(CC(=O)NC4CCN(Cc5ccccc5)CC4)c3c2c1
inactive: outcome [2] | outcome [3] | outcome [4] | outcome [5] | outcome [6] | outcome [7] | outcome [8] | outcome [9] | outcome [10] | outcome [11] | outcome [12] | outcome [13] | outcome [14] | outcome [15] | outcome [16]
active: activation [1] 68%

Cc1onc(-c2ccccc2)c1C(=O)NC(=S)NNC(=O)c1ccco1
inactive: outcome [2] | outcome [3] | outcome [4] | outcome [5] | outcome [6] | outcome [7] | outcome [8] | outcome [9] | outcome [11] | outcome [13] | outcome [14] | outcome [15] | outcome [16]
active: activation [1] 142% | activation [10] 30.5% | activation [12] 51.5%

CCCCN(C)CCCNC(=O)CN1N=C(c2ccc(Cl)cc2)CCC1=O
inactive: outcome [1] | outcome [2] | outcome [3] | outcome [4] | outcome [5] | outcome [6] | outcome [7] | outcome [8] | outcome [9] | outcome [11] | outcome [13] | outcome [15] | outcome [16]
active: activation [10] 30% | activation [12] 16.6% | potentiation [14] 21.3%

CC1CCCCN1S(=O)(=O)c1ccc(C(=O)N(CCCN(C)C)c2nc3ccc(Br)cc3s2)cc1 (stereo not given)
inactive: outcome [1] | outcome [2] | outcome [3] | outcome [4] | outcome [5] | outcome [6] | outcome [7] | outcome [8] | outcome [9] | outcome [10] | outcome [11] | outcome [13] | outcome [14] | outcome [16]
active: activation [12] 21% | activation [15] 14.9%

O=C(NCCc1ccccn1)c1ccc(OC2CCN(CCc3ccccc3)CC2)cc1
inactive: outcome [2] | outcome [3] | outcome [4] | outcome [5] | outcome [6] | outcome [7] | outcome [8] | outcome [9] | outcome [11] | outcome [12] | outcome [13] | outcome [14] | outcome [15] | outcome [16]
active: activation [1] 76% | activation [10] 44.5%

CN(CCOc1ccc(Cl)cc1)CC(O)c1ccccc1 (stereo not given)
inactive: outcome [2] | outcome [3] | outcome [4] | outcome [5] | outcome [6] | outcome [7] | outcome [8] | outcome [9] | outcome [11] | outcome [13] | outcome [14] | outcome [15] | outcome [16]
active: activation [1] 76% | activation [10] 52.5% | activation [12] 13.9%

O=C(O)c1ccc(-c2ccc(/C=c3/sc4nc5ccccc5n4c3=O)o2)cc1Cl
active: potentiation [4] 10% | activation [10] 218% | potentiation, percent of control [11] 166% | activation [12] 46.3% | activation [15] 40.9%
inactive: outcome [1] | outcome [2] | outcome [3] | outcome [5] | outcome [6] | outcome [7] | outcome [8] | outcome [9] | outcome [13] | outcome [14] | outcome [16]

O=C(C1CCCN(Cc2ccccc2)C1)N1CCc2ccccc2C1 (stereo not given)
inactive: outcome [3] | outcome [4] | outcome [5] | outcome [6] | outcome [7] | outcome [8] | outcome [9] | outcome [11] | outcome [13] | outcome [14] | outcome [15] | outcome [16]
active: activation [1] 105% | activation [2] 94% | activation [10] 71% | activation [12] 40.5%

COc1ccc(-n2cc(CNCCc3ncc(C)[nH]3)c(-c3ccccc3Cl)n2)cc1
active: activation [1] 214% | activation [10] 30%
inactive: outcome [2] | outcome [3] | outcome [4] | outcome [5] | outcome [6] | outcome [7] | outcome [8] | outcome [9] | outcome [11] | outcome [12] | outcome [13] | outcome [14] | outcome [15] | outcome [16]
